Measurements reported in the supplement of paper PMC8047044.

Each molecule was assayed on Neuro-2a (assay: neurite formation score, plate-normalized to DMSO control mean 5.04 (score (0-8 scale)); higher = more or longer neurites). Details: 0.1 µM.
Description: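 Neuro-2a mouse neuroblastoma cells in PLL-coated 96-well plates were pre-treated for 1 h in DMEM(+) with each kinase inhibitor at 0.1 µM, then switched to serum-free DMEM(-) with inhibitor to induce neurite outgrowth and fixed about 2-3 h later. Three blinded observers scored neurite formation from 0 (no neurites) to 8 (long neurites on almost all cells).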

Compound	neurite formation score
CCOC(=O)c1cnc2ccc(-c3cncc(NS(=O)(=O)c4ccccc4)c3)cn12	0.0843
Cc1cc(NC(=O)c2cccc(NC(=O)/C=C/CN(C)C)c2)ccc1Nc1nccc(-c2cccnc2)n1	4.58
CN1CCN(c2ccc(C(=O)Nc3n[nH]c4ccc(Cc5cc(F)cc(F)c5)cc34)c(NC3CCOCC3)c2)CC1 [Entrectinib]	0.751
Cn1cc(-c2ccc3ncc(Cc4ccc5ncccc5c4)n3n2)cn1	4.92
Cn1cc(C2=C(c3ccc(Cl)cc3Cl)C(=O)NC2=O)c2ccccc21	4.76
Cn1c(=O)n(-c2ccc(C(C)(C)C#N)cc2)c2c3cc(-c4cnc5ccccc5c4)ccc3ncc21	5.21
COc1cc2c(c(OC)c1OC)-c1c(cc3c(c1OC)OCO3)CC(C)C(C)C2 (stereo unspecified) [Schizandrin B]	5.08
COc1cc2c(Oc3ccc(NC(=O)C4(C(=O)Nc5ccc(F)cc5)CC4)cc3F)ccnc2cc1OCCCN1CCOCC1	3.38
C=CCc1ccc(O)c(-c2ccc(O)c(CC=C)c2)c1 [Honokiol]	2.76
COc1cc(CCc2cc(NC(=O)c3ccc(N4CC(C)NC(C)C4)cc3)n[nH]2)cc(OC)c1 (stereo unspecified)	4.21
O=[N+]([O-])c1ccc(-c2nc(-c3ccc(F)cc3)c(-c3ccncc3)[nH]2)cc1	4.25
Cc1ccc(NC(=O)c2cccc(N(C)C)c2)cc1NC(=O)c1ccc(O)cc1	4.58
O=C(Nc1ccc(OC(F)(F)F)cc1)c1sccc1NCc1ccnc2ccccc12	3.38
CCCS(=O)(=O)Nc1ccc(F)c(C(=O)c2c[nH]c3ncc(-c4ccc(Cl)cc4)cc23)c1F [Vemurafenib (PLX4032, RG7204)]	4.04
O=C1NCCc2[nH]c(-c3ccncc3)cc21	5.92
COCCOc1ccc2c(c1)ncn2-c1ccc2cccc(N3CCC(N)CC3)c2n1	5.08
